Reference: PubChem BioAssay AID630 (Emory University Molecular Libraries Screening Center, 2007)
The whole screen tested about 88,000 compounds, of which about 260 (0.3%) were called active.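 Rule for the calls: active = compounds that reduce the energy-transfer binding signal between the protein and its labelled peptide by more than half; inactive = the rest.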 Only a selection was taken, and actives are over-represented in it overall.

The compounds below were run against Mothers against decapentaplegic homolog 3 (Homo sapiens) (UniProt P84022) (assay: Smad3/FoxH1 peptide binding inhibitors, primary screen, biochemical, TR-FRET (AID 630;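 note: 0% = Smad3 plus labelled peptide maximal FRET and 100% = peptide-only background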)). Details: TR-FRET Smad3/Dy647-FoxH1 peptide binding, europium anti-His; at 25 µM; stronger effect = higher value.
Sequence of Mothers against decapentaplegic homolog 3 (Homo sapiens) (P84022 whole entry, looked up): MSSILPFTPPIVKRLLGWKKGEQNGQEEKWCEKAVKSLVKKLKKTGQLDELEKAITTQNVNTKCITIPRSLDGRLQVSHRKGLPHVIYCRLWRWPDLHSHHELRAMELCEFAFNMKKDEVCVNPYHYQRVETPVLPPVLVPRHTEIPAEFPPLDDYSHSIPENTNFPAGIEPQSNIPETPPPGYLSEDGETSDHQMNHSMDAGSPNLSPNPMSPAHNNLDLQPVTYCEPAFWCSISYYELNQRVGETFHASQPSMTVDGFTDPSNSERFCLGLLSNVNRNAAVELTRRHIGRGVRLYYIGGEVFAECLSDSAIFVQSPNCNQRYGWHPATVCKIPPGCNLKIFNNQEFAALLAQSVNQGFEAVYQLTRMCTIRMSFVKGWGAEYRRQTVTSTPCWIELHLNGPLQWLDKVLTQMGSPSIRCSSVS

inhibition, active:
C=C(C)CNC(=S)/N=c1\scc(C)n1CC 91.6%
CCOCCOCCC(C(=O)O)P(=O)(c1ccccc1)c1ccccc1 (centres undefined) 71.7%
CCC(c1nnnn1C1CCCC1)N1CCN(C(=O)c2ccco2)CC1 (centres undefined) 56.9%
COC(=O)c1ccc(NC(=O)c2ccco2)cc1 66.7% [fluorescence artefact?]

inhibition, inactive:
Cc1ccc(S(=O)(=O)N(c2cccc(C)c2)C2CCS(=O)(=O)C2)cc1 (centres undefined) 0.21%
COc1cc(N2CCCC2)c(OC)cc1/C=C(/C#N)c1cccc(Br)c1 0.41%
COc1ccc(CN(CC(=O)NC2CCCC2)C(=O)CCC(=O)Nc2cc(C)on2)cc1 -0.48%
COc1ccc(C(C#N)Nc2ccccc2C)cc1 (centres undefined) -2.51%
O=C(O)/C=C/C(=O)Nc1ccc2c(c1)-c1ccccc1C2 0.91%
COc1ccc(C2(CNC(=O)C(c3ccccc3)c3ccccc3)CCOCC2)cc1OC 3.2%
O=C(Cc1c[nH]c2ccccc12)OCCOC(=O)Cc1c[nH]c2ccccc12 0.81%
CC(=O)C1=C(C)NC(C)=C(C(C)=O)C1c1cn(-c2ccccc2)nc1-c1cccs1 -6.06%
O=C(Cc1c(O)c2ccccc2[nH]c1=O)NCc1ccccc1 7.06%
CCn1c(C)nc2cc(C(=O)NNS(=O)(=O)c3ccc(C)cc3C)ccc21 2.77%
CCOc1ccc(S(=O)(=O)NCC2CCCO2)cc1 (centres undefined) -12%
CC1CCCCC1NC(=O)C1CCCN1S(=O)(=O)c1cccc2nsnc12 (centres undefined) -19.4%
Cc1cccc(N2CCN(C(=O)c3cnn4c(C(F)F)cc(-c5ccccc5)nc34)CC2)c1C 8.08%
c1ccc(CC2CCN(c3nc4ccccc4n4cnnc34)CC2)cc1 -10%
CCOc1ccc(N=C2NC(=O)S/C2=C\c2ccc(O)cc2)cc1 -8.11%
CC1(C)CC(=O)C=C(N2CCCC2)C1 -13.5%
O=C(Nc1ccc2c(c1)OCCO2)C(c1ccc(F)cc1)N1CCCCC1 (centres undefined) -0.28%
CCn1c(SCC(=O)Nc2ccc(OC)c(OC)c2)nnc1-c1c[nH]c2ccccc12 -6.68%
Cc1cccc(C(=O)Nc2ccccc2N2CCN(c3ccc(F)cc3)CC2)c1 3.31%
Cc1ccc(-c2noc(CSc3nnc(-c4cccs4)n3C)n2)cc1 -3.4%
N#C/C(=C\c1ccccc1)c1n[nH]c(Cn2cncn2)n1 8.55%
O=C(Nc1cccc2ccccc12)N1CCN(Cc2ccc3c(c2)OCO3)CC1 8.91%
CCOC(=O)C(C)n1cnc2sc(C)c(C)c2c1=O (centres undefined) 5.75%
CC(O)CN(Cc1ccc(Cl)cc1)CC(C)O (centres undefined) 0.45%
O=C(O)CCCCc1nc2ccccc2s1 -2.94%
Cc1cc(C)n(-c2cc(Oc3ccccc3)ncn2)n1 3.36%
O=C1CSC(c2ccc(Cl)cc2)N1 (centres undefined) 13.1%
CC(=O)c1ccc(-n2nnnc2SCC(=O)N2CCN(C(=O)c3ccco3)CC2)cc1 6.3%
Cc1c(CCO)c(=O)n(-c2ccccc2)n1S(=O)(=O)c1ccc(F)cc1 -23.9%
Cc1cc(S(=O)(=O)NC2CCCCC2)ccc1OCC(=O)NCc1cccnc1 8.87%
CNC(=O)c1nnc(Cc2ccc(Cl)cc2)o1 -6.06%
O=S1(=O)C=C(SCCN2CCCC2)c2ccccc21 17.4%
CC(C)OC(=O)c1c(NC(=O)c2ccco2)sc2c1CCCC2 -1.98%
CCOC(=O)C1=C(C)NC(SC)=NC1c1ccccc1 (centres undefined) -3.1%
CCOC(=O)CN(Cc1ccc(OC)c(OC)c1)S(=O)(=O)c1ccc(OC)cc1 3.33%
Cn1c(Cn2nnc3ccccc32)nnc1SCC(=O)c1ccccc1F 16.9%
CCC(CC)C(=O)N1CC(=O)Nc2ccc(Br)cc2C1c1ccccc1 (centres undefined) 1.61%
O=C(NCCCCCCNC(=O)NCc1ccco1)NCc1ccco1 10.3%
COC(=O)c1ccc(Cc2ccccc2)o1 6.44%
OCCNc1nc2ccccc2[nH]1 3.77%
CCN(CC)Cc1cc(C(C)=O)ccc1O -9.81%
C=CCN(C(=O)Nc1ccc2oc(C)nc2c1)c1ccccc1 1.13%
O=C(Cc1ccc(-n2c(=O)c3sccc3n(Cc3ccc(F)cc3)c2=O)cc1)NCc1ccco1 -21.8%
CC1=NN(c2ccccc2)C(=O)[C@H]1N=Nc1ccc(S(N)(=O)=O)cc1 -0.1%
Cc1cc(N/C=C\C(=O)c2ccc(Cl)c(Cl)c2)no1 -20.1%
COC(=O)c1ccc(CSc2nc3cc(Cl)ccc3o2)cc1 8.67%
COc1ccc(C)cc1S(=O)(=O)NCCc1ccccc1 7.34%
CC(=O)N1CCCc2cc(S(=O)(=O)CCC(=O)N3CCN(c4ccccc4)CC3)ccc21 3.39%
CC(C)C(c1nnnn1CCc1ccccc1)N1CCN(C(=O)c2ccco2)CC1 (centres undefined) -1.2%
Cn1nc(-c2ccccc2)c(CSc2cccc(Cl)c2)c1Cl -0.19%
OC[C@@H]1O[C@H](n2cnc3c(SCc4ccccc4)ncnc32)[C@H](O)[C@H]1O 4.63%
COC(=O)Nc1ccc(S(=O)(=O)N2CCN(CCN3C(=O)C4C5C=CC(C5)C4C3=O)CC2)cc1 (centres undefined) 6.97%
CC(C)CCNC(=O)Cn1c(=O)oc2cc(S(=O)(=O)N3CC(C)CC(C)C3)ccc21 (centres undefined) 7.82%
NC1=NC(=O)C2(COC(c3ccccc3Cl)OC2)S1 (centres undefined) 8.22%
CC1CCN(C(=O)c2cc3nc(C4CC4)cc(C(F)(F)F)n3n2)CC1 6.46%
Cc1ccc(SC(=O)COc2ccc(C)c(C)c2)cc1 -5.83%
Cc1cc(C)c(S(=O)(=O)N2C=CC(C(F)(F)F)=NCC2)c(C)c1 -6.95%
Cc1cccc(-n2c(N)cc(=O)nc2SC(C)C(=O)NC2CCCCC2)c1 (centres undefined) 5.17%
CCOc1ccc(NC(=O)N(CC(C)C)CC(C)C)cc1 3.46%
COc1cccc(N=c2oc3c(C)ncc(CO)c3cc2C(N)=O)c1 10.9%
CCCCN1C(=O)CC(N2CCOCC2)C1=O (centres undefined) -0.67%
CS(=O)(=O)N(CC(=O)N1CCN(c2ccc(F)cc2)CC1)C1CCCCC1 -8.5%
O=C(c1ccco1)N1CCN(C(=O)C2CCCN(S(=O)(=O)c3cccc4nsnc34)C2)CC1 (centres undefined) -9.4%
COc1ccc(C(=O)CN2C(=O)NC(C)(c3ccc(C)cc3)C2=O)cc1OC (centres undefined) 0.23%
COc1ccc(C(C)=O)cc1CN1C(=O)NC2(CCCCC2C)C1=O (centres undefined) 3.22%
O=C(Nc1ccccc1C(=O)NCCCn1ccnc1)c1ccc(Cl)cc1Cl -0.02%
Cc1cccc(C)c1NC(=O)CSc1nnc(-c2ccccc2)n1Cc1ccc2c(c1)OCO2 14.3%
COc1ccc(C(=O)OCC(=O)NCC2CCCCC2)cc1S(=O)(=O)N1CCCc2ccccc21 0.19%
CCc1c(O)cc2n(c1=O)-c1ccccc1C2(C)C 7.56%
COC(=O)c1nc(NC(=O)c2ccccc2)n[nH]1 1.94%
Clc1ccc(C2=CSC3=Nc4cccc5cccc(c45)N23)cc1 19.6%
Cc1nn(-c2ncc(C(F)(F)F)cc2Cl)c(=O)n1-c1ccccc1 9.91%
CCc1ccccc1NC(=O)CN(C)S(=O)(=O)c1ccc2c(c1)c(=O)n(C)c(=O)n2C -4.79%
C=CCC(NCc1ccco1)c1ccc(OC)cc1 (centres undefined) 2.67%
O=C(OCC#CCSc1nnc(-c2ccncc2)o1)c1sc2ccccc2c1Cl 8.98%
O=C(CSCc1ccc(Cl)cc1)N1CCCCC1 -8.93%
c1ccc(C(c2ccccc2)N2CCN(Cc3nnnn3C3CCCCC3)CC2)cc1 -7.75%
CS(=O)(=O)c1ccc(/C=N/NC(N)=S)cc1 20.2%
COc1ccc(NC(=S)N2N=CCC2c2ccccc2)cc1 (centres undefined) -1.54%
Cc1cc(C)cc(N(CC(=O)N2CC=C(c3ccccc3)CC2)S(=O)(=O)c2c(C)noc2C)c1 -9.86%
COc1ccc(C(=O)Nc2ccc(CN3CCOCC3)cc2)cc1 11%
CCOc1c(Cl)cc(/C=N/O)cc1OC 5.66%
COc1ccc(S(=O)(=O)Nc2ccc(F)cc2)c(C)c1C -18.5%
O=C(NC1CCC(O)CC1)c1ccc(S(=O)(=O)NCc2ccco2)cc1 (centres undefined) 1.61%
O=C(CCN1CCc2ccccc2C(O)(c2ccccc2)C1)c1ccc2c(c1)OCCO2 (centres undefined) 8.66%
Cn1cc(S(=O)(=O)N2CCN(c3ccc(F)cc3)CC2)c(=O)n(C)c1=O -0.19%
CCN1C(=O)C(CC(=O)Nc2cc(C)ccc2C)SC1=Nc1ccc(S(N)(=O)=O)cc1 (centres undefined) -12.6%
c1ccc2c(-c3nn4nnnc4c4ccccc34)cccc2c1 1.52%
COc1cc(OC)c(-n2c(C)cc(C=O)c2C)cc1Cl 2.99%
Cc1ccc(-n2c(=O)cc(N3CCN(Cc4ccccc4)CC3)[nH]c2=O)cc1 2.1%
